# Measured values published in PubChem BioAssay (NCATS).
# Inconclusive results are not listed. The source made the active and inactive calls. The call rests on the fitted dose curve; in most records, active means well fitted cell-killing curve with a large enough effect; inconclusive means small, poorly fitted or top-dose-only effect; inactive means flat fitted curve, though single readings scatter.
# Assay: qHTS of pediatric cancer cell lines to identify multiple opportunities for drug repurposing: Primary screen for U-2 OS cells (AID 1347096); further: nearly all actives have a fitted effect of over 50% in size
# Conditions: U-2 OS viability, CellTiter-Glo luminescence, 48 h; series mostly up to 46 µM; activity change, negative = cytotoxic: at the top concentration
# Source text: Drug repurposing or repositioning has been offered as a strategy for drug development in oncology programs. This approach has special potential for childhood cancers and other rare or orphan diseases, where the expected return on new drug development has been a disincentive to pharmaceuticals.
# In this project we exploit the poly-pharmacology of drugs to discover new indications via phenotypic screening of a panel of 19 well-characterized cell lines derived from solid tumors seen in children and adolescents. The goal is to identify approved drugs with previously unrecognized anticancer properties that has the potential to reveal new mechanisms and biological processes involved in carcinogenesis or drug resistance. We employed a titration-based paradigm (quantitative high-throughput screening or qHTS), where all compounds were tested at multiple concentrations for their effect on cell viability. Concentration-response curves (CRCs) were derived directly from the primary screen, and both potency and efficacy values were used to identify compounds with robust bioactivity profiles. We screened the NIH Chemical Genomics Center (NCGC) Pharmaceutical Collection (NPC) and Mechanism Interrogation Plate (MIPE) small molecule collections of approved and investigational compounds against these cell lines; and measured metabolically active cells after 48 hours of compound treatment as a proxy for cell viability.
# Assay Submitter: Nathalia J. Martinez, National Center for Advancing Translational Sciences, National Institutes of Health, Rockville, MD, USA; email: natalia.martinez@nih.gov
# [1] Shen, M et al. Quantitative high-throughput phenotypic screening of pediatric cancer cell lines identifies multiple opportunities for drug repurposing. Oncotarget 2017 Dec 19;9(4):4758-4772. PMID 29435139.
# The cells were obtained from University of North Carolina (UNC), Pediatric Preclinical Testing Program (PPT), and Coriell Institute (CI).
# qHTS cell viability assay:
# Cells were assayed in growth media at a density of 500-1,000 cells/well. Five microliters of cells were dispensed into 1,536-well, white, solid-bottom, TC-treated plates (Greiner Bio One) using a multidrop dispenser and incubated at 37 degrees C, 5% CO2, under a humidified atmosphere for 5 hours. Twenty-three nanoliters of compounds and controls (neutral control DMSO or positive control bortezomib at final concentration of 2.3 µM) were subsequently transferred by Kalypsys pintool. For primary screens, the MIPE collection was tested at 11-point dilutions (final concentrations range from 0.78 nM to 46 µM) and the NPC collection at 8-point dilutions (final concentrations range from 0.59 nM to 46 µM). Compounds tested in follow-up screens were assayed at 11-point dilutions. Cells were incubated for 48 hours, followed by addition of 3 µL of CellTiter-Glo (Promega). After a 15 min incubation at room temperature, samples were analyzed for luminescence intensity using a ViewLux High-throughput CCD imager equipped with clear filters.
# Potency means the concentration at half of the fitted maximal effect.
SMILES,"activity change, negative = cytotoxic",Potency
O=C1OC(CCN2CCCCC2)OC1(c1ccccc1)c1ccccc1 (stereo not given),2.54% (inactive),
O=C1OC(c2ccc(O)c(S(=O)(=O)O)c2)(c2ccc(O)c(S(=O)(=O)O)c2)c2c(Br)c(Br)c(Br)c(Br)c21,3.61% (inactive),
COP(=S)(OC)Oc1cc(Cl)c(Cl)cc1Cl,6% (inactive),
C[C@]12CCC(=O)C=C1CC[C@@H]1[C@@H]2CC[C@]2(C)C(=O)CC[C@@H]12,-0.926% (inactive),
COP(=S)(OC)Oc1ccc(S(=O)(=O)N(C)C)cc1,2.31% (inactive),
C[C@]12CC[C@H]3[C@@H](CC[C@@]45O[C@H]4C(O)=C(C#N)C[C@]35C)[C@H]1CC[C@H]2O,16.4% (inactive),
c1ccc(N2CCNCC2)cc1,18.7% (inactive),
Nc1ccccc1C(=O)O,8.87% (inactive),
COc1cccc2c1C(=O)c1c(O)c3c(c(O)c1C2=O)C[C@@](O)(C(=O)CO)CC3OC1CC(N2CCOC(OC)C2)C(O)C(C)O1 (stereo not given in full),,266 nM (active)
CC(C)(C)NCC(O)c1ccccc1Cl (stereo not given),-4.41% (inactive),
COc1cc(CCN)cc(OC)c1OC,-4.15% [at 92.7 µM] (inactive),
C#C[C@]1(O)CC[C@H]2[C@@H]3CCC4=CC(=O)CC[C@]4(C)[C@H]3CC[C@@]21C,6.05% (inactive),
CN1CCC(O)(c2ccc(F)cc2)C(C(=O)c2ccc(F)cc2)C1 (stereo not given),0.428% (inactive),
COc1cccc([C@@]2(O)CCCC[C@@H]2CN(C)C)c1,5.72% (inactive),
CC(C)C[C@H](CN)CC(=O)O,4.84% (inactive),
NC(=O)c1cc([N+](=O)[O-])cc([N+](=O)[O-])c1,6.48% (inactive),
C=CCC1(C(C)CC)C(=O)NC(=O)NC1=O (stereo not given),4.76% (inactive),
CCN[C@H](C)Cc1cccc(C(F)(F)F)c1,-2.24% [at 92.7 µM] (inactive),
C=CCN1C[C@H](C)N([C@H](c2ccc(C(=O)N(CC)CC)cc2)c2cccc(OC)c2)C[C@H]1C,5.03% (inactive),
COC(=O)C(Cl)C(=O)OC,0.31% (inactive),

SMILES,"activity change, negative = cytotoxic",Potency
CCc1cc2c(s1)-n1c(C)nnc1CN=C2c1ccccc1Cl,10.1% (inactive),
Cc1ncsc1CCCl,8.87% (inactive),
COc1cc(OC)c(OC)cc1C=O,,inactive
CCN(CC)CCc1c[nH]c2ccccc12,-12.3% [at 155 µM] (inactive),
ClCCN1CCCC1,13.1% (inactive),
O=c1[nH]oc2c1CCNC2,3.26% (inactive),
C#CC(O)(C=CCl)CC (stereo not given),15.1% (inactive),
CC(NC(C)(C)C)C(=O)c1cccc(Cl)c1 (stereo not given),,inactive
CCCOC(=O)c1cncn1C(C)c1ccccc1 (stereo not given),11.4% (inactive),
C[C@]12CC[C@H]3[C@@H](CCC4=CC(=O)CC[C@@H]43)[C@@H]1CC[C@@H]2OC(=O)CCC1CCCCC1,12.5% (inactive),
CC(Cc1ccccc1)N(C)Cc1ccco1 (stereo not given),6.7% (inactive),
CCN[C@@H](C)Cc1cccc(C(F)(F)F)c1,-5.13% (inactive),
Clc1ccc(C(c2ccc(Cl)cc2)C(Cl)(Cl)Cl)cc1,-13.5% (inactive),
COc1ccc2c3c1O[C@H]1[C@H](O)CC[C@H]4[C@@H](C2)N(C)CC[C@@]341,6.13% [at 92.7 µM] (inactive),
CC(C(=O)c1ccccc1)N(C)C (stereo not given),7.45% (inactive),
C[C@@H]1CC2=CC(=O)CC[C@@H]2[C@H]2CC[C@@]3(C)[C@@H](CC[C@]3(C)O)[C@@H]21,-9.33% (inactive),
Nc1nc(N)nc(NC2CC2)n1,-9.92% (inactive),
C[N+]1(CCF)[C@@H]2CC[C@H]1CC(OC(=O)C(O)(c1ccccc1)c1ccccc1)C2 (stereo not given in full),8.54% (inactive),
CCCCC/C=C\C/C=C\C/C=C\C/C=C\CCCC(=O)NCC(=O)O,13.6% (inactive),
COc1cccc(C(=O)CCN[C@@H](C)[C@H](O)c2ccccc2)c1,7.84% (inactive),
